Assay outcomes (PubChem)
TSHR antag: Antagonists of the Thyroid Stimulating Hormone Receptor: HTS campaign; 330,000 compounds, 0.2% hits; activity change, negative = inhibition, % at 11.5 µM; TSHR-expressing cells, TSH-stimulated cAMP HTRF, 2 h; stronger effect = lower value;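 active = activity change below a set negative limit, meaning inhibition stronger than a set level, cut at about -70% in these data; inconclusive = activity change between two set negative limits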
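Cell-based HTRF cAMP assay; TSHR cells + compound, TSH EC80 (4nM final), 2 h, 37 deg C. Lysis with anti-cAMP cryptate and cAMP-d2, 30 min RT, read 665/620 nm.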
PTHR1 ag: qHTS for PTHR1 Agonists: Primary Screen; AID 743266, 2014; Potency, µM (highest dose often 115 µM), hits mostly activators; HEK293 GP2 PTHR1 cells, GloSensor cAMP luminescence, 1 h; 410,000 compounds, 0.075% hits; Parathyroid hormone/parathyroid hormone-related peptide receptor (Homo sapiens), Q03431; note: nearly all actives have a fitted effect of over 55% in size
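HEK-293-derived GP2 cells expressing PTHR1 and a GloSensor cAMP reporter, 3,000/well, plated overnight, given luciferin plus IBMX (each 0.5 mM as added) for 1 h at 37 °C, then compound for 1 h at 37 °C. Luminescence was read after 15 min at room temperature.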
GLP-1R inv ag: qHTS of GLP-1 Receptor Inverse Agonists (Inhibition Mode); HEK293 GLP-1R CRE-luciferase, luminescence, 24 h; GLP-1R form is constitutively active; Potency, µM (top dose mostly 38.3 µM), hits mostly inhibitors; 410,000 compounds, 1.6% hits; AID 624417, 2012; Glucagon-like peptide 1 receptor (Homo sapiens), P43220; note: nearly all actives have a fitted effect of over 55% in size
Target sequence (P43220 whole entry, looked up): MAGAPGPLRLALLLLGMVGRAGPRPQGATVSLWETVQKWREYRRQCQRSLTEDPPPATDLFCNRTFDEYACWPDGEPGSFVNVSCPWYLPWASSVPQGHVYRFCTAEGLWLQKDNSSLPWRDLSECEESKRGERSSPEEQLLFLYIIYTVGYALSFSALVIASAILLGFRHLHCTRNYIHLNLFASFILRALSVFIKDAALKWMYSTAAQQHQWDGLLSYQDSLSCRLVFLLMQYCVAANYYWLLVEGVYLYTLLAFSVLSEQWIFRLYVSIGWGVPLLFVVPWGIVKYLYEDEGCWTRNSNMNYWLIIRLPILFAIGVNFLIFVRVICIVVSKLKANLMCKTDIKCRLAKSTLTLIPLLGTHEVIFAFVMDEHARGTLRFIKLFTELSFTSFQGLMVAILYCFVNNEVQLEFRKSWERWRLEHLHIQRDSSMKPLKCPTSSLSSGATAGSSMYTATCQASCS
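Seeding at 200 cells/uL, 12 h culture, 24 hr compound treatment, then luciferase reagent and a luminescence read; cells are HEK293 stably expressing a constitutively active GLP-1R plus cAMP-responsive luciferase.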
GLP-1R agonist: qHTS of GLP-1 Receptor Agonists | 380,000 compounds, 0.007% hits | HEK293 GLP-1R CRE-luciferase, luminescence, 4-6 h; cells express a hypersensitive GLP-1R form | Potency, µM (series often up to 45.6 µM), usual class: activators
HEK293 tox: qHTS of GLP-1 Receptor Inverse Agonists: Cytotox Screen. Potency, µM (titrated, usually from 38.3 µM), hits mostly inhibitors. AID 624418, 2012. HEK293 cAMP-luciferase reporter cells, luminescence, 24 h. 410,000 compounds, 0.13% hits;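 note: loss of luciferase light is scored as toxicity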
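1536-well qHTS counterscreen of the MLSMR; 200 cells/uL, 12 h pre-incubation, 23 nL cpd, 24 h at 37 deg C 5% CO2, luciferase detection reagent, 12 min RT, luminescence. Inhibition = undesired.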
Numbers stand for hits; 0 = inactive; ? = inconclusive; - = no result given; [ ] = dose if it differs, or a comment. In the library only some 1.8% were active in any assay of this set; here they are far more common. Unless noted, calls come from the whole dose curve; as a rule, active = well fitted curve in the direction sought with a large enough effect; inconclusive = small, poorly fitted or top-dose-only effect, or another doubt; inactive = no such curve, though single readings can be large; an effect the other way counts as inactive or inconclusive.

SMILES	TSHR antag	PTHR1 ag	GLP-1R inv ag	GLP-1R agonist	HEK293 tox
CC1(C)CC(=O)C=C(NCCN2CCN(C(=S)Nc3ccccc3)CC2)C1	0	0	0	0	0
O=C(N/C(=C\c1ccccc1)C(=O)N1CCOCC1)c1ccc(Br)o1	0	0	0	0	0
Cc1ccc(Cl)cc1-n1ncc2c(NCCCc3ccccc3)ncnc21	-	0	11µM	-	0
CN(C)c1ccc(C(=O)Nc2nc3c(s2)CCCC3)cc1	0	0	11µM	0	0
Cc1ccccc1CNC(=O)Cn1nc(C)c2nn(-c3ccc(Cl)cc3)c(C)c2c1=O	-	0	0	-	0
CC(C)c1ccc(NC(=O)c2cc3c(s2)-c2ccccc2SC3)cc1	-	0	?	-	0
Cc1ccc(CN2CCC(Oc3cccc(C(=O)N(C)CCN(C)C)c3)CC2)cc1C	0	0	4µM	0	?
CC(C)(C)c1cccc(Cn2nnc3ccccc32)c1O	-76.5	0	?	0	0
CC1=CC(C)(C)N2C(=O)C3(N=C(N)NC(Nc4ccccc4)=N3)c3cc(C)cc1c32 (centres undefined)	0	0	3.55µM	0	?
CN(C)S(=O)(=O)c1cccc(NC(=O)c2ccc(COc3ccccc3)cc2)c1	0	0	10µM	0	0
COc1cc(OC)c(C2CC(=O)N3CN(c4ccccc4)CSC3=C2C#N)cc1OC (centres undefined)	0	0	0	0	0
Cc1cc(C)n(-c2nc(C)c(C)c(=O)n2CC(=O)Nc2ccc(OC(F)(F)F)cc2)n1	-	0	0	-	0
Cc1cc(N2CCN(C)CC2)nc2ccc(NC(=S)NCCN3CCc4ccccc4C3)cc12	0	0	?	0	0
COC(=O)c1c(C(=O)OC)c2c(-c3ccccc3)cc3cccc1n32	-	0	8.9µM	0	0
COc1ccc(N2CCN(S(=O)(=O)CCNC(=O)Cc3ccc(-c4ccccc4)cc3)CC2)cc1	-	28µM	0	-	0
CCN(CC)c1ccc(NC(=O)C2CC3CCC2C3)cc1 (centres undefined)	?	0	7.94µM	0	0
CCCc1cc(C(=O)Nc2cccc3ccccc23)n(C)n1	0	0	?	0	0
COc1ccc(-c2[nH]c(-c3ccc(C)cc3)nc2SCC(=O)NCC2CCCO2)cc1 (centres undefined)	-	0	?	-	0
O=C1SC(SCc2ccccc2)=N/C1=C\c1ccc(C(=O)O)cc1	0	0	0	0	0
O=C(CCCCn1c(=O)[nH]c2ccccc2c1=O)N1CCN(c2cccc(C(F)(F)F)c2)CC1	0	0	10µM	0	?
CN(C)C(CNC(=O)c1cc(S(=O)(=O)N(C)c2ccccc2)ccc1Cl)c1ccccc1 (centres undefined)	0	0	10µM	0	0
CCOC(=O)c1c(-c2ccccc2)oc2ccc(N(C(C)=O)S(=O)(=O)c3ccc(CC)cc3)cc12	-	0	0	-	0
O=C(CN1C(=O)CCc2cc(S(=O)(=O)N3CCOCC3)ccc21)NCc1ccccc1	-	0	0	-	0
Cc1ccc(N2C(=O)C(CN(C)C)C2c2ccccc2)cc1 (centres undefined)	0	0	11µM	0	0
COc1ccc(C(=O)N/N=C/c2ccccc2OC(=O)c2ccccc2)cc1	0	0	10µM	?	0
CCc1ccccc1OCC(=O)Nc1cccc(S(=O)(=O)N2CCCC2)c1	0	0	11.2µM	0	0
CCN1CCN(Cc2ccc(NC(=O)c3cc(NC(=O)c4nccnc4N)cc(OC)c3)cc2C(F)(F)F)CC1	0	0	?	0	0
Cn1c(Oc2ccc(F)cc2)nc2c1c(=O)n(Cc1ccccc1Cl)c(=O)n2C	-	0	0	-	0
COc1cc(-c2cc(C(=O)NCc3ccco3)c3ccccc3n2)cc(OC)c1OC	0	0	?	0	?
